Measurements: PubChem BioAssay (NCATS)
Inconclusive results are not listed. A call without a number means that no potency is given here. The source made the active and inactive calls. Unless noted, calls come from the whole dose curve; as a rule, active = well fitted curve in the direction sought with a large enough effect; inconclusive = small, poorly fitted or top-dose-only effect, or another doubt; inactive = no such curve, though single readings can be large; an effect the other way counts as inactive or inconclusive.

Legend:
[1] = biological target: Tumor susceptibility gene 101 protein (Homo sapiens) (UniProt Q99816); assay: qHTS Validation Assay for Iinhibitors of HIV-1 Budding by Blocking the Interaction of PTAP/TSG101 (AID 485342; calls by dose curve); settings: TSG101-PTAP binding, fluorescence polarization, 4-point titration; series mostly up to 115 µM
How it was run: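 Fluorescence polarization of 50 nM FITC-PTAP peptide bound to 10 uM Tsg101 binding domain was read after 20 min room-temperature incubation with compounds, in 10 mM HEPES pH 7.5, 0.15 M NaCl, 0.01% Tween 20.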

[2] = biological target: Beta-2 adrenergic receptor (Homo sapiens) (UniProt P07550); assay: qHTS validation assay of beta-arrestin-biased ligands of beta2-adrenergic receptor (AID 485366); settings: cell-based beta-arrestin recruitment to ADRB2, qHTS; series mostly up to 46.1 µM
Beta-2 adrenergic receptor (Homo sapiens), sequence (P07550 whole entry, looked up): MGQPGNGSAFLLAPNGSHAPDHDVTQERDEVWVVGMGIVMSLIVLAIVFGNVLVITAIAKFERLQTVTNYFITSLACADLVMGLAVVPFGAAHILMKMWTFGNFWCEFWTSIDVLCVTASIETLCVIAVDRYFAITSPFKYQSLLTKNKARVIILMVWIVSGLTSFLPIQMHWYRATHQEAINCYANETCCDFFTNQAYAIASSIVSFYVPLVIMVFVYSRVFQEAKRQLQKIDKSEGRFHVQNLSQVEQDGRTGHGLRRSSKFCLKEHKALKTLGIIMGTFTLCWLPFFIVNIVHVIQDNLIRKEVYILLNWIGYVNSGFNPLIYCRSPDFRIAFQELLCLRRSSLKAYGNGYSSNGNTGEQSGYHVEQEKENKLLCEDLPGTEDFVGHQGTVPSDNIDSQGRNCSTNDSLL
How it was run: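 Screening used a titration range of up to 46 microM in a beta-arrestin recruitment Tango luciferase assay. Cells in 1% FBS medium were treated 18 hr at 37 degrees C, and luminescence was normalized to %Activity.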

[3] = biological target: ATP-dependent 6-phosphofructokinase (Trypanosoma brucei brucei) (UniProt O15648); assay: qHTS Validation Assay to Find Inhibitors of T. brucei phosphofructokinase (AID 485368); settings: T. brucei PFK enzyme assay, qHTS 7-point titration; at 57.5 µM (top of the series)
How it was run: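 PFK-generated ADP was measured after 45 min at room temperature using ADP-Glo. The reaction contained 0.5 mM F6P and 0.1 mM ATP.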

[4] = biological target: Thioredoxin reductase 1, cytoplasmic (Rattus norvegicus) (UniProt O89049); assay: qHTS Assay for Substrates of Mammalian Selenoprotein Thioredoxin Reductase 1 (TrxR1) (AID 488772); settings: purified TrxR1, NADPH consumption substrate assay; series mostly up to 57.1 µM;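 note: a drop in NADPH fluorescence below the no-compound background marks a TrxR1 substrate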
Thioredoxin reductase 1, cytoplasmic (Rattus norvegicus), sequence (O89049 whole entry, looked up): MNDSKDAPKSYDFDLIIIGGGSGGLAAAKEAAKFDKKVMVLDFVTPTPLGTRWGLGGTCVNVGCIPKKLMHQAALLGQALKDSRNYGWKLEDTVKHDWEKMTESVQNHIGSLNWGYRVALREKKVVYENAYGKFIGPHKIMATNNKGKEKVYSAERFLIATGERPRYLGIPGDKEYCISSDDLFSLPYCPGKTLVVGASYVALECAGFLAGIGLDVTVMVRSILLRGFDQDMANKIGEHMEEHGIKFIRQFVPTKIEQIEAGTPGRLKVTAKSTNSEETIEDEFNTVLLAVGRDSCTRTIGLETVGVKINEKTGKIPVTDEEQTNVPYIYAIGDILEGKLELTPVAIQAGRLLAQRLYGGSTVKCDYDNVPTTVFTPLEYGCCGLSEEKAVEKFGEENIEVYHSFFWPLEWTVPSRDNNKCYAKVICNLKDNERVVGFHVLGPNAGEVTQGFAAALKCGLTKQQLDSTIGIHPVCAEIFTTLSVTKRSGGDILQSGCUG
How it was run: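 In this dual-purpose format, potential substrates are identified from the first fluorescence read after selenite addition, not from the 8-minute delta. Rat enzyme is preincubated with NADPH and then with compound at ~22 deg C.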

[5] = biological target: Thioredoxin reductase 1, cytoplasmic (Rattus norvegicus) (UniProt O89049); assay: qHTS Assay for Inhibitors of Mammalian Selenoprotein Thioredoxin Reductase 1 (TrxR1) (AID 488773); settings: purified TrxR1 enzyme activity; series mostly up to 57.1 µM;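 note: drop in NADPH fluorescence over an 8 min run after selenite addition; nearly all actives have a fitted effect of over 40% in size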
How it was run: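 Inhibition is scored from the loss of NADPH fluorescence between first and last reads of an 8-min kinetic run. Selenite (400 uM) was the substrate, added after 15 min compound preincubation at room temperature.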

[6] = biological target: Flap endonuclease 1 (Homo sapiens) (UniProt P39748); assay: qHTS Validation Assay for the Inhibitors of Human Flap endonuclease 1 (FEN1) (AID 488816); settings: FEN1 nuclease activity, fluorogenic DNA substrate; series mostly up to 57.1 µM
How it was run: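 qHTS format: compounds and 10 nM FEN1 incubated 15 min at room temperature before adding 50 nM substrate. Cleavage followed by reads at 0 and 15 min; normalized data fitted to a four-parameter Hill curve.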

[7] = biological target: M-phase phosphoprotein 8 (Homo sapiens) (UniProt Q99549); assay: qHTS Validation Assay for Inhibitors for MPP8 Chromodomain Interactions with Methylated Histone Tails (AID 488949); settings: AlphaScreen MPP8 binding to H3K9me3 peptide; series mostly up to 114 µM;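 note: AlphaScreen signal from MPP8 chromodomain bound to biotinylated H3K9me3 peptide; top concentration of the series differs between compounds; nearly all actives have a fitted effect of over 55% in size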
M-phase phosphoprotein 8 (Homo sapiens), sequence (Q99549 whole entry, looked up): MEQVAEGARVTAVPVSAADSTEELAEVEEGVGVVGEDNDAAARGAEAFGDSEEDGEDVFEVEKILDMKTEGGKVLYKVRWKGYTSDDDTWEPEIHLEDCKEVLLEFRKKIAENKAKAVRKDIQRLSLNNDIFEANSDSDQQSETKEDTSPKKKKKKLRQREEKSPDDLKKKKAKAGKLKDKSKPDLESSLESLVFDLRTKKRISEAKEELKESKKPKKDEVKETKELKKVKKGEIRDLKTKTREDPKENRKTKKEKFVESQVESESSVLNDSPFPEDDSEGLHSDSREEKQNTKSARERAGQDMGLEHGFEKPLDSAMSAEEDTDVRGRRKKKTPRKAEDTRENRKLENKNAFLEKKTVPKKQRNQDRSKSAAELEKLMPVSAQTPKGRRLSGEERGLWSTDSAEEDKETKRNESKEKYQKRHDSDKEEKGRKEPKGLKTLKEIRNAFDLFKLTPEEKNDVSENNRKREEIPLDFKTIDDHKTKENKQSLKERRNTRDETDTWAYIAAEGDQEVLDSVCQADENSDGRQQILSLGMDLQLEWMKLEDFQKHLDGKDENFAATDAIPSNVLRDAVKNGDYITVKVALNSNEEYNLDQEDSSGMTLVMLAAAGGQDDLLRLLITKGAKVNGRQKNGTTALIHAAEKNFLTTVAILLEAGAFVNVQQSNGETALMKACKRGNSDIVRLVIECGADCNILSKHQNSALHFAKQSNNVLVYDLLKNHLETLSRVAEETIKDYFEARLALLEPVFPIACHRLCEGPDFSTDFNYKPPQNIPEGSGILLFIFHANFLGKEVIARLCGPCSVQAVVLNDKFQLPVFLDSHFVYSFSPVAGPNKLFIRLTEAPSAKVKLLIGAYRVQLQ
How it was run: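 AlphaScreen proximity signal from streptavidin donor and Ni-chelate acceptor beads (10 ug/mL each) reported binding of MPP8 to trimethyl-K9 H3(1-18) peptide, both at 50 nM. The complex formed 30 min before a 30 min compound exposure at room temperature, in PBS pH 7.4.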

[8] = biological target: Chromobox protein homolog 1 (Homo sapiens) (UniProt P83916); assay: qHTS Validation Assay for Inhibitors of HP1-beta Chromodomain Interactions with Methylated Histone Tails (AID 488953); settings: HP1-beta chromodomain / methylated histone peptide binding assay; series mostly up to 114 µM;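 note: loss of AlphaScreen luminescence from HP1-beta binding biotinylated H3K9me3 peptide; nearly all actives have a fitted effect of over 50% in size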
Chromobox protein homolog 1 (Homo sapiens), sequence (P83916 whole entry, looked up): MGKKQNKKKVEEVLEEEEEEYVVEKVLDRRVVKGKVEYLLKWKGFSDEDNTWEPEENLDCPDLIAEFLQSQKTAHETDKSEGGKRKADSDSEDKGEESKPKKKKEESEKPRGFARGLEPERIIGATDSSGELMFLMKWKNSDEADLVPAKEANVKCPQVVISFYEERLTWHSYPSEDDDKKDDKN
How it was run: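 AlphaScreen proximity readout: streptavidin donor and Ni-chelate acceptor beads, 10 ug/mL final, 30 min dark, RT. Complex of 50 nM HP1-beta and 50 nM b-H3(1-18)K9me3 formed 30 min, then compound-treated 30 min; PBS pH 7.4/0.01% Tween-20.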

[9] = biological target: Methanococcus maripaludis chaperonin (MmCpn) (UniProt Q6LX38); assay: High-Throughput Screening for Modulators of Cytosolic Chaperonin Activity: MmCpn Primary Screen (AID 488978); settings: Purified MmCpn ATPase activity, ADP HTRF detection, 10 min; series mostly up to 76.9 µM;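 note: 50 nM MmCpn enzyme hydrolysing 30 µM ATP at 37 °C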
Methanococcus maripaludis chaperonin (MmCpn), sequence (Q6LX38 1-543): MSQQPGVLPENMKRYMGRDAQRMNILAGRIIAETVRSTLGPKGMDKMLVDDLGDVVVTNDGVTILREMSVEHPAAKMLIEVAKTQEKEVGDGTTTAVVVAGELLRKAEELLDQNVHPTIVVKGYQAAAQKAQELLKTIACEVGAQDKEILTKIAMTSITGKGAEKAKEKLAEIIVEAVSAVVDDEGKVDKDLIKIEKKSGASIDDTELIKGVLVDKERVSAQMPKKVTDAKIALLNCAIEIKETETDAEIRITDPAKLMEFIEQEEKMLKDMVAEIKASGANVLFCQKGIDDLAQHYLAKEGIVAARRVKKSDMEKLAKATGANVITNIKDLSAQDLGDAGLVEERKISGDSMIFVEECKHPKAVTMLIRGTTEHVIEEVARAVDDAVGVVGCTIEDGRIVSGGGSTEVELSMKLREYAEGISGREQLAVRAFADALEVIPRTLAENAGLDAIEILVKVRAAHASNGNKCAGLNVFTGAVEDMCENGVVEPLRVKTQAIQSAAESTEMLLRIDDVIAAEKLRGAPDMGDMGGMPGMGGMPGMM
How it was run: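 ATPase activity of 50 nM MmCpn was assayed with 30 uM ATP, 10 minutes at 37C, after a 5 min compound preincubation at room temperature. ADP production was read as HTRF emission at 590 and 665 nm.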

[10] = biological target: Thyrotropin receptor (Homo sapiens) (UniProt P16473); assay: qHTS Assay for Antagonists of the Thyroid Stimulating Hormone Receptor (AID 488980); settings: TSHR-expressing cells, cAMP antagonist read-out; series mostly up to 57.5 µM
Thyrotropin receptor (Homo sapiens), sequence (P16473 whole entry, looked up): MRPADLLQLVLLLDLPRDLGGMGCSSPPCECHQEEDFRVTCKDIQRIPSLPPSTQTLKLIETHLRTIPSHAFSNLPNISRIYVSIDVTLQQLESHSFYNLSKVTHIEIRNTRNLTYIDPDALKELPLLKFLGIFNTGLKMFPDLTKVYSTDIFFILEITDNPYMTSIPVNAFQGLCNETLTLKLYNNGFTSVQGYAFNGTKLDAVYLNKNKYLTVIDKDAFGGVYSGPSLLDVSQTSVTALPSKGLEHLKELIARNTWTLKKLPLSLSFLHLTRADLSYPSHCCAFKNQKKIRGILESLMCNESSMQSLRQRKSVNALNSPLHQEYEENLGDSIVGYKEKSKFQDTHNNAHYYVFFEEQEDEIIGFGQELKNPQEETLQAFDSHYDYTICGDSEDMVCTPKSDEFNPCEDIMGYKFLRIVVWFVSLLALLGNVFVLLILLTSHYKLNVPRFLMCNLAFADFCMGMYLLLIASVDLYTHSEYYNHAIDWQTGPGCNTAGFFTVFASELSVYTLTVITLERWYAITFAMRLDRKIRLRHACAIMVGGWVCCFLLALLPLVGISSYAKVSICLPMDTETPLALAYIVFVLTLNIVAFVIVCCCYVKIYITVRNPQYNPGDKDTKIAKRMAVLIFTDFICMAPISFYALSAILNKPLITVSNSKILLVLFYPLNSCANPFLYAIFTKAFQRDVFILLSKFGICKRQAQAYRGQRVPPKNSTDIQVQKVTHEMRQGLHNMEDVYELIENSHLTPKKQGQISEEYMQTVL
How it was run: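 Inhibition of cAMP raised by EC80 TSH (4 nM final) was read by HTRF, with lysate cAMP competing against cAMP-d2 for cryptate antibody after 30 min at room temperature. The cells were transfected HEK293 held in phosphodiesterase inhibitor RO 20-1724 at 70 uM.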

[11] = biological target: D(1A) dopamine receptor (Homo sapiens) (UniProt P21728); assay: HTS Assay for Allosteric Agonists of the Human D1 Dopamine Receptor: Primary Screen for Agonists (AID 488981); settings: Inducible HEK293 T-REx D1 cells, calcium-flux fluorescence, 180 s kinetic; series mostly up to 41.8 µM
D(1A) dopamine receptor (Homo sapiens), sequence (P21728 whole entry, looked up): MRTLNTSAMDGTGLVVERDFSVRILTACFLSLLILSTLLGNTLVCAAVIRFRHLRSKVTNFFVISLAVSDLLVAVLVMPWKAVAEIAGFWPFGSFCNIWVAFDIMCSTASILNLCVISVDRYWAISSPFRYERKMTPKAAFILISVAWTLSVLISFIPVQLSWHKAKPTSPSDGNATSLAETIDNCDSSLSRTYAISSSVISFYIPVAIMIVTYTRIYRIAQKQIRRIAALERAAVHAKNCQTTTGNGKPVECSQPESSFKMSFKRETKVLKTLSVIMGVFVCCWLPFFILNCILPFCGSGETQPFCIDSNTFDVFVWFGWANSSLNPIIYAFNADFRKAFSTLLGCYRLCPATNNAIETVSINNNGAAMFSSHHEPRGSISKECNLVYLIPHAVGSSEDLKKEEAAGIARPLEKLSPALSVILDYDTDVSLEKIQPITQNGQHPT
How it was run: (§1)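 Calcium flux in an inducible, force-coupled HEK293 Trex D1 line (overnight at 30 C): agonist mode is the 180 s kinetic read after compound; potentiator mode is the following 180 s read after dopamine at EC20.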

[12] = biological target: D(1A) dopamine receptor (Homo sapiens) (UniProt P21728); assay: HTS Assay for Allosteric Agonists of the Human D1 Dopamine Receptor: Primary Screen for Potentiators (AID 488982); settings: HEK293 T-REx D1 inducible cells, calcium flux, kinetic fluorescence; series mostly up to 8.37 µM
How it was run: as §1

[13] = biological target: D(1A) dopamine receptor (Homo sapiens) (UniProt P21728); assay: HTS Assay for Allosteric Agonists of the Human D1 Dopamine Receptor: Primary Screen for Antagonists (AID 488983); settings: D1 receptor cell assay, antagonist mode, qHTS titration; series mostly up to 41.8 µM;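 note: calcium flux response to an EC80 dopamine challenge measured with no-wash dye; nearly all actives have a fitted effect of over 65% in size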
How it was run: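 Calcium flux readout, no-wash dye, inducible HEK293 T-REx D1 line (force-coupled). Compound added after 10 s baseline, 180 s kinetic read; then dopamine at EC80, further 180 s read.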

[14] = Validation screen for small molecules that induce genotoxicity in human embryonic kidney (HEK293T) cells expressing luciferase-tagged ELG1 (AID 493106); settings: luminescence; note: potency is the fitted concentration of half-maximal effect
How it was run: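 qHTS format; 2,000 HEK293T ELG1-luc cells/well; 23 nL compound via pin tool; 16 hr, 37 °C/5% CO2; ONE-Glo, 30 min RT; luminescence read.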

[15] = biological target: Thyrotropin-releasing hormone receptor (Homo sapiens) (UniProt P34981); assay: qHTS for Small Molecule Agonists and Allosteric Enhancers of Human TRH Receptor: Validation Screen for Agonists (AID 493127;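 active = calcium activation more than 3 SD above the typical response in the agonist read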;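 note: intracellular calcium rise by fluo-8 fluorescence before TRH EC20 addition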); settings: TRH receptor agonist cell assay; at 2 µM; stronger effect = higher value
Thyrotropin-releasing hormone receptor (Homo sapiens), sequence (P34981 whole entry, looked up): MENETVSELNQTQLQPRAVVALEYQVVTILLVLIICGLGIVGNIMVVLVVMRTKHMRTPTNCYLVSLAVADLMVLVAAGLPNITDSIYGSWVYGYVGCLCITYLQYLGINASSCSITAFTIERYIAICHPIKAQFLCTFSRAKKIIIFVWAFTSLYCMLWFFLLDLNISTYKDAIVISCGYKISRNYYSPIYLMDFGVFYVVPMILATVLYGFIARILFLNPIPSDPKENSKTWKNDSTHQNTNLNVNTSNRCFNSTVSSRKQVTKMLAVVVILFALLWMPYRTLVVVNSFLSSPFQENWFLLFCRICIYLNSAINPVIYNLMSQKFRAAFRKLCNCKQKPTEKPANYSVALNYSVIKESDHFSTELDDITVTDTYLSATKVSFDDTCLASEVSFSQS
How it was run: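 Read-out: intracellular calcium release measured kinetically by FDSS (fluo-8, ex 480/em 530 nm), 1 reading/s after a 10-cycle baseline. TRHR cells, 2000/well, cultured 18 h at 33.5C, dye-loaded at room temp. Compound-evoked positive calcium signal flags agonists.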

[16] = Nrf2 qHTS screen for inhibitors: Validation (AID 493153; active = well fitted inhibition curve with a large enough effect in the main read-out, with a control signal flat, not every such curve was filed as active); settings: A549 ARE-Fluc reporter, 18-24 h; viability change: measured here: cytotoxicity max response; luciferase luminescence, at 46.1 µM (top of the series)
How it was run: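 Concentration-response test in A549 ARE_Fluc reporter cells (5% FBS OPTI-MEM), compound exposure 18-24 h at 37°C, 5% CO2. Cell viability measured first by CellTiter-Fluor fluorescence; ARE-driven luciferase luminescence then measured as Nrf2 activity.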

[17] = Quantitative high throughput screen for delayed death inhibitors of the malarial parasite plastid, 96 hour incubation (AID 488745); settings: Plasmodium falciparum growth; note: potency is the fitted concentration of half-maximal effect; nearly all actives have a fitted effect of over 70% in size
How it was run: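 Luciferase-expressing P. falciparum, infected RBCs 2% Hct/0.1% parasitemia (final); 96 h cpd exposure, 37 C, 5% CO2; RPMI 1640 + 0.5% Albumax, bicarbonate, gentamycin. Readout: luminescence loss = growth inhibition.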

[18] = Quantitative high throughput screen for delayed death inhibitors of the malarial parasite plastid, 48 hour incubation (AID 488752); settings: Plasmodium falciparum growth; note: potency is the fitted concentration of half-maximal effect; nearly all actives have a fitted effect of over 65% in size
How it was run: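 Luciferase-expressing P. falciparum in RBCs, 2% Hct, 0.1% parasitemia final; RPMI 1640 + 0.5% Albumax; 48 h, 37 C, 5% CO2; luminescence readout, signal drop = growth inhibition.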

[19] = biological target: Transient receptor potential cation channel subfamily V member 1 (Homo sapiens) (UniProt Q8NER1); assay: HTS Assay for Compounds that Act as Enhancers of the Vanilloid Receptor 1 (AID 488979); settings: TRPV1-expressing cells, enhancer of channel activity, stimulated with capsaicin at EC20; series mostly up to 41.7 µM
Transient receptor potential cation channel subfamily V member 1 (Homo sapiens), sequence (Q8NER1 whole entry, looked up): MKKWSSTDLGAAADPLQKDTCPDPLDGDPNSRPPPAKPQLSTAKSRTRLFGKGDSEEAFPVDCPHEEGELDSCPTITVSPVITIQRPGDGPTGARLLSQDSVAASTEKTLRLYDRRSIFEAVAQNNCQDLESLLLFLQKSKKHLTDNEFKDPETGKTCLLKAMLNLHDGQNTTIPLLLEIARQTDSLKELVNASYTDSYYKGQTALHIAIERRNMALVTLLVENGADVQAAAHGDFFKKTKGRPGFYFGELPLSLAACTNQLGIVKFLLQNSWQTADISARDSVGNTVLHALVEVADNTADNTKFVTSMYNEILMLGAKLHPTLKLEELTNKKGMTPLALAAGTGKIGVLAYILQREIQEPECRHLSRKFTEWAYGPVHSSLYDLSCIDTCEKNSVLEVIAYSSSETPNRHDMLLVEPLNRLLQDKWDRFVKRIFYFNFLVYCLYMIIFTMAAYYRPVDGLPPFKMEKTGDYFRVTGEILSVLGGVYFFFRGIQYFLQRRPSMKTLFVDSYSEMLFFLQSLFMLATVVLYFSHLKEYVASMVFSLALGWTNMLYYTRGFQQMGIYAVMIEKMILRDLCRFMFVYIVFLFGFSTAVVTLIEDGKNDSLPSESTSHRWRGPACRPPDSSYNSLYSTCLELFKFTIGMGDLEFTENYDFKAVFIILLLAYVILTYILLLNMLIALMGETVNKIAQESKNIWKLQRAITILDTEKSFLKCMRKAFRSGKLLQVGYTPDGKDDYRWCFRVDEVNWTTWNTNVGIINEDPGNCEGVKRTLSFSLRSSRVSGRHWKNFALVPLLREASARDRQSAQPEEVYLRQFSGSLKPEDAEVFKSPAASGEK
How it was run: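 Calcium influx kinetics via Fluo-8 (480/520 nm) in TRPV1-expressing cells, 2000/well cultured overnight at 35.5C. Compound-alone read 3 min (agonist phase), followed by EC20 capsaicin challenge for 2 min (enhancer phase).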

SMILES	outcome [1]	outcome [2]	outcome [3]	outcome [4]	outcome [5]	outcome [6]	outcome [7]	outcome [8]	outcome [9]	outcome [10]	outcome [11]	outcome [12]	outcome [13]	Potency [14]	activation [15]	outcome [16]	viability change [16] [%]	Potency [17]	Potency [18]	outcome [19]
O=c1c2ccccc2nc2n1CCc1c-2[nH]c2ccccc12	inactive	inactive	inactive	inactive	inactive	inactive	inactive	inactive	inactive	inactive	inactive	inactive	inactive	8.2 µM (active)	-4.5% (inactive)	inactive	-3.53	–	–	–
CC[C@H](CO)Nc1nc(NCc2ccccc2)c2ncn(C(C)C)c2n1	–	–	–	–	–	–	inactive	–	–	inactive	–	–	–	–	0.312% (inactive)	–	–	1.04 µM (active)	4.65 µM (active)	inactive
